This is a sample that favours compounds with a hit; in the whole collection about 2.7% have one here.
KDM5B inh: KDM5B demethylase inhibition; Q9UGL1; KDM5B demethylase, FDH-coupled NADH fluorescence (FDH is formaldehyde dehydrogenase); Potency, µM (doses to about 57.7 µM), hits mostly inhibitors; hit rate 2.6% among 220,000; active means well fitted inhibition curve with a large enough effect; inconclusive means small, poorly fitted or top-dose-only effect; inactive means no such curve, though single readings can be large or run the other way; further: potency means the concentration at half of the fitted maximal effect; 0% is about no effect; nearly all actives have a fitted effect of over 70% in size
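Here, H3K4me3 peptide (12.5 µM in substrate mix) is demethylated by KDM5BΔAP, 200 nM final, after 10 min compound exposure. Formaldehyde product is coupled through FDH (0.25 U/mL in mix) to NADH fluorescence; 30-min ΔRFU feeds dose-response curves.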
IP6K1 inh: blocks human inositol hexakisphosphate kinase 1. Q92551. IP6K1 kinase, ADP-Glo luminescence, 2 h; active compounds read low. activity change, % (series mostly up to about 58 µM). hit rate 0.81% among 140,000. AID 1645851; in the data active means activity change below about -25%; further: on the % scale 0 is the no-effect control and ±100 the full control effect
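ADP-Glo luminescence measures ADP made by human IP6K1 during a 2 h RT reaction with ATP/IP6 (mix at 1.3 mM/130 uM); top library doses 57.5 and 19.1 uM final.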
An asterisk follows results filed as active; i = inactive; ? = inconclusive; nt = no result given.

SMILES	KDM5B inh	IP6K1 inh
CCc1noc(-c2cccn3c(CNC(=O)c4cc5ccccc5[nH]4)nnc23)n1	?	17
CN(c1ccccc1)c1cc(=O)c2ccnc(Nc3cccnc3)c2o1	?	-10
O=C(c1cc(Br)c(Br)s1)N(Cc1ccccc1)C1CC1	i	nt
Cc1ccc(-c2cccc(CN3CCCC3C(=O)NCc3cccs3)c2)cc1Cl (stereo unspecified)	nt	-4
CCOCC(=O)N[C@@H]1CN(c2ncccn2)C[C@H]1CO	?	-5
COc1ccccc1-c1ccc(C(=O)N2CCC(C(=O)NCc3ccc(F)cc3)CC2)cc1	nt	19
COc1ccc(NC(=O)c2ccc3c(c2)NC(C)(COc2ccccc2)CO3)cn1 (stereo unspecified)	32µM*	1
COc1cccc(CN2CCC3(COc4ccccc4C(=O)N3)C2)c1 (stereo unspecified)	?	29
CCCCCCCCCCCCSCC(=O)O	i	nt
O=C(c1cccc2[nH]ccc12)N1CCC(N2C(=O)C3(CCCCC3)C2c2ccncc2)CC1 (stereo unspecified)	22µM*	0
CN(C)C(=O)c1ccn2nccc2c1	32µM*	5
Cc1ccc(CNC(=O)Nc2cccc(-c3ccc(N4CCOCC4)nn3)c2)cc1	i	-13
Cc1ccccc1C(C)Nc1ccc([N+](=O)[O-])cc1C#N (stereo unspecified)	i	nt
Cc1cccc(NC(=O)c2ccc(CNC(N)=O)cc2)c1C	i	nt
COc1ccc(C(=O)NCc2nnc3ccc(-c4ccc(Cl)cc4)nn23)c(C)c1	25µM*	12
N#Cc1ccc(-c2cccnc2)nc1SCC(=O)c1ccccc1	i	nt
COC(=O)[C@@H]1Cc2c([nH]c3ccccc23)[C@H]2C[C@@H](NCCN3CCOCC3)C[C@@H](c3ccc(F)c(F)c3)N21	?	-5
Cc1cccc(N2CCN(c3ncncc3-c3nc(-c4ccccc4)no3)CC2)c1	22µM*	1
COCCNC(=O)c1cn2cc(-c3ccc(C(F)(F)F)cc3)sc2n1	nt	9
Cc1nnn2c(C(=O)NCc3ccc(Cl)nc3)cccc12	35µM*	3
Cc1noc(-c2cccn3c(CNC(=O)c4ccccc4)nnc23)n1	28µM*	-6
COc1cc(OC)cc(C(=O)N2CCC3(CC2)N=C(c2ccc(Cl)cc2)NO3)c1	?	-12
COc1ccc(F)cc1-c1cccc(C(=O)NCCNC(=O)c2cccc(Cl)c2)c1	nt	19
COc1ccc(Nc2ccnc(N3CCN(C(=O)c4ccc(C)cc4)CC3)n2)cc1	nt	15
COc1ccc2cc(C(=O)Nc3ccc(NC(=O)Nc4ccccc4)cc3)c(C)nc2c1	i	nt
SMILES	KDM5B inh	IP6K1 inh
O=S(=O)(c1cccs1)N1CCCC2(C1)Nc1cccnc1NC2=NC1CCCC1 (stereo unspecified)	11µM*	14
CN1CCC(NC(=O)c2nc3nc(-c4ccccc4)c(-c4cccc(O)c4)cc3n2C)CC1	?	6
CC(C)c1noc(-c2cccn3c(CNC(=O)c4cccc(Cl)c4)nnc23)n1	22µM*	1
CN(C)C[C@@H]1CN(c2ccccn2)C[C@H]1NC(=O)c1cnco1	32µM*	8
Cc1nc2ncccn2c1C(=O)N1CCn2nc(CO)cc2C1	32µM*	-11
CC(C)NC(=O)c1cc(-c2ccccc2)nc2c1cnn2C	nt	7
CCOC(=O)c1cc2c(=O)n3ccccc3nc2n(Cc2ccco2)c1=NC(=O)c1c(F)cccc1Cl	?	-60*
COc1cc(=O)n2c(c1C(=O)Nc1ccc(N(C)C)cc1)CCCC2	i	-15
O=C(c1ccc2ncsc2c1)N(Cc1ccc(F)cc1)C1CC1	i	nt
COc1cc(-c2onc(C)c2C(=O)NCCCSC)cc(OC)c1OC	32µM*	-8
Cc1cc2c(-c3ccccc3C)nc(-c3c(C)noc3C)cc2[nH]1	32µM*	-1
Cc1ccc(C(=O)O)cc1NC(=O)CC(C)(C)C	i	nt
O=c1c2nc(-c3ccccc3C(F)(F)F)ccc2ncn1C1CC1	i	8
O=C(NCc1cccc(C(F)(F)F)c1)c1cn2cc(-c3ccccc3)sc2n1	nt	-10
Cc1ccccc1NC(=O)N1CCc2c(c3cc(F)ccc3n2C)C1	28µM*	-10
CCC(C)NC(=O)CN1C(=O)N(c2cccc(SC)c2)S(=O)(=O)c2ccccc21 (stereo unspecified)	i	nt
COCCNC(=O)c1cc(-c2ccc(OC)cc2)nc2c1c(C)nn2-c1ccccc1	?	-4
CN(Cc1ccccc1)C(=O)c1cc(-c2cccc(F)c2)nc2c1cnn2C	nt	-1
Cc1ccc(CN2CCc3nc(C(=O)Nc4ccccc4)oc3CC2)cc1	35µM*	10
COc1ccc(OC)c(NC(=O)COC(=O)c2cc(S(=O)(=O)N3CCOCC3)ccc2F)c1	i	nt
Cc1ccccc1-n1nnnc1C(C)(C)NC1CCCCC1	i	nt
COc1ccc(-c2cc(N3CCCC(NC(=O)c4cccc(N(C)C)c4)C3)n[nH]2)cc1 (stereo unspecified)	28µM*	0
Cc1ccc(-c2nnc([C@H]3CCN(c4nccc(C(F)(F)F)n4)C3)o2)cc1	20µM*	12
COc1ccc(CN2CC(COc3ccccc3)C3(C2)CN(c2ccccc2)C3)cc1O (stereo unspecified)	32µM*	-5
COc1ncccc1-c1cc2c(nc1OC)nc(CC1CC1)n2C	?	3
SMILES	KDM5B inh	IP6K1 inh
Cc1noc(C)c1CCCNC(=O)c1ccc(N2CCC[C@H]2CO)nc1	i	2
CCc1cccc(NC(=O)N2CCc3c(c4cc(F)ccc4n3C)C2)c1	25µM*	-5
CC(=O)NC[C@@H]1C=C(C)[C@H](CC(=O)O)C[C@H]1C(C)C	i	8
COc1ccc(-c2ccc(C(=O)N(C)Cc3ccccc3)cc2)nn1	nt	1
O=C(c1ccc(N2CC3CC(C2)[C@H]2CCCC(=O)N2C3)nc1)N1CCCC1 (stereo partly specified)	?	8
C#CCN(C)C(=O)C[C@@H]1c2nc(NC(=O)c3ccc(OC)cc3)sc2C[C@@H]2[C@](C)(CO)[C@H](O)CC[C@]21C	?	-1
CC(C)OCCCNc1ncnc2c1CN(C1CCCCC1)C(=O)CN2C	nt	3
CCc1noc(-c2nc(-c3ccc(OC)c(OC)c3)no2)n1	i	0
O=C(Cc1cccc(F)c1)NC1CCN(c2cc(-c3cccs3)[nH]n2)C1 (stereo unspecified)	?	-3
CN(CC(=O)Nc1ccccc1Cl)C(=O)CSc1ncnc2scc(-c3ccccc3)c12	i	nt
COc1ccc(Cl)cc1C(=O)OCc1cccc(COC(=O)c2cc(Cl)ccc2OC)c1	i	nt
O=c1ncn(CC2CC2)c2ccc(N3CCC(c4ccccc4)CC3)nc12	?	11
COc1ccc(C(=O)N[C@@H]2CN(c3ncccn3)C[C@H]2CO)cc1F	?	4
Cn1cc(Nc2ccc(Cl)cc2)c2nc(CN3CC[S+](=O)([O-])CC3)cn2c1=O	28µM*	14
O=C1c2cc(N3CCOCC3)nc(-c3ccc(CO)cc3)c2CN1Cc1ccccc1	i	25
CCOC(=O)c1cnc2ccccc2c1N1CCCC(CO)C1 (stereo unspecified)	i	nt
O=C(NCc1cccs1)c1ccc2oc(-c3ccncc3)nc2c1	nt	12
O=C(NCc1ccnc(OCC(F)(F)F)c1)c1ccco1	i	nt
COc1ccc(-c2nccn3cc(C(=O)NCc4cccnc4)nc23)cc1	20µM*	19

Source: PubChem
